The chains are these.
B1: UCCAGUA (DNA:RNA)
RNA: GGGAGACCGGAAUUCAGAUUGUCCUCCAGUAUUAAAUCCCGUCGUAGCCACCA
DNA 1: CAATCTGAATTCCGGTCTCCC
DNA 2: TGGTGGCTACGACGGGATT
B2: GACCGUC (DNA:RNA)
RNA: B1 RNA with U25G, C26A, A28C, A31C
DNA 1: CAATCTGAATTCCGGTCTCCC
DNA 2: TGGTGGCTACGACGGGATT
B3: GAAUGUC (DNA:RNA)
RNA: B1 RNA with U25G, C26A, C27A, A28U, A31C
DNA 1: CAATCTGAATTCCGGTCTCCC
DNA 2: TGGTGGCTACGACGGGATT
B4: GAAAAUG (DNA:RNA)
RNA: B1 RNA with U25G, C26A, C27A, G29A, A31G
DNA 1: CAATCTGAATTCCGGTCTCCC
DNA 2: TGGTGGCTACGACGGGATT
B5: AAAGCCU (DNA:RNA)
RNA: GGGAGACCGGAAUUCAGAUUGUCCAAAGCCUUUAAAUCCCGUCGUAGCCACCA
DNA 1: CAATCTGAATTCCGGTCTCCC
DNA 2: TGGTGGCTACGACGGGATT
B6: CUAUCCC (DNA:RNA)
RNA: B5 RNA with A25C, A26U, G28U, U31C
DNA 1: CAATCTGAATTCCGGTCTCCC
DNA 2: TGGTGGCTACGACGGGATT
B7: GAAGAAU (DNA:RNA)
RNA: B5 RNA with A25G, C29A, C30A
DNA 1: CAATCTGAATTCCGGTCTCCC
DNA 2: TGGTGGCTACGACGGGATT
B8: GGGUUCG (DNA:RNA)
RNA: B5 RNA with A25G, A26G, A27G, G28U, C29U, U31G
DNA 1: CAATCTGAATTCCGGTCTCCC
DNA 2: TGGTGGCTACGACGGGATT
B9: GGUUCGG (DNA:RNA)
RNA: B5 RNA with A25G, A26G, A27U, G28U, C30G, U31G
DNA 1: CAATCTGAATTCCGGTCTCCC
DNA 2: TGGTGGCTACGACGGGATT
B10: GGGGUUC (DNA:RNA)
RNA: B5 RNA with A25G, A26G, A27G, C29U, C30U, U31C
DNA 1: CAATCTGAATTCCGGTCTCCC
DNA 2: TGGTGGCTACGACGGGATT
B11: GGUUAUG (DNA:RNA)
RNA: B1 RNA with U25G, C26G, C27U, A28U, G29A, A31G
DNA 1: CAATCTGAATTCCGGTCTCCC
DNA 2: TGGTGGCTACGACGGGATT
B12: CGUUCGG (DNA:RNA)
RNA: B5 RNA with A25C, A26G, A27U, G28U, C30G, U31G
DNA 1: CAATCTGAATTCCGGTCTCCC
DNA 2: TGGTGGCTACGACGGGATT
B13: GUUCGGG (DNA:RNA)
RNA: B1 RNA with U25G, C26U, C27U, A28C, U30G, A31G
DNA 1: CAATCTGAATTCCGGTCTCCC
DNA 2: TGGTGGCTACGACGGGATT
B14: CGGUUCG (DNA:RNA)
RNA: B5 RNA with A25C, A26G, A27G, G28U, C29U, U31G
DNA 1: CAATCTGAATTCCGGTCTCCC
DNA 2: TGGTGGCTACGACGGGATT
B15: CGUUAUG (DNA:RNA)
RNA: B1 RNA with U25C, C26G, C27U, A28U, G29A, A31G
DNA 1: CAATCTGAATTCCGGTCTCCC
DNA 2: TGGTGGCTACGACGGGATT
B16: GUCCCGG (DNA:RNA)
RNA: B5 RNA with A25G, A26U, A27C, G28C, C30G, U31G
DNA 1: CAATCTGAATTCCGGTCTCCC
DNA 2: TGGTGGCTACGACGGGATT
B17: GUAAAAU (DNA:RNA)
RNA: B5 RNA with A25G, A26U, G28A, C29A, C30A
DNA 1: CAATCTGAATTCCGGTCTCCC
DNA 2: TGGTGGCTACGACGGGATT
B18: GGCCGCA (DNA:RNA)
RNA: B1 RNA with U25G, C26G, A28C, U30C
DNA 1: CAATCTGAATTCCGGTCTCCC
DNA 2: TGGTGGCTACGACGGGATT
B19: CCUGUUG (DNA:RNA)
RNA: B1 RNA with U25C, C27U, A28G, G29U, A31G
DNA 1: CAATCTGAATTCCGGTCTCCC
DNA 2: TGGTGGCTACGACGGGATT
B20: AGGGCAC (DNA:RNA)
RNA: B5 RNA with A26G, A27G, C30A, U31C
DNA 1: CAATCTGAATTCCGGTCTCCC
DNA 2: TGGTGGCTACGACGGGATT
B21: UAGCUUA (DNA:RNA)
RNA: B1 RNA with C26A, C27G, A28C, G29U
DNA 1: CAATCTGAATTCCGGTCTCCC
DNA 2: TGGTGGCTACGACGGGATT
B22: GUUAGGG (DNA:RNA)
RNA: B1 RNA with U25G, C26U, C27U, U30G, A31G
DNA 1: CAATCTGAATTCCGGTCTCCC
DNA 2: TGGTGGCTACGACGGGATT
B23: ACCGGAG (DNA:RNA)
RNA: B1 RNA with U25A, A28G, U30A, A31G
DNA 1: CAATCTGAATTCCGGTCTCCC
DNA 2: TGGTGGCTACGACGGGATT
B24: AAUUGGC (DNA:RNA)
RNA: B5 RNA with A27U, G28U, C29G, C30G, U31C
DNA 1: CAATCTGAATTCCGGTCTCCC
DNA 2: TGGTGGCTACGACGGGATT
B25: ACCACUC (DNA:RNA)
RNA: B1 RNA with U25A, G29C, A31C
DNA 1: CAATCTGAATTCCGGTCTCCC
DNA 2: TGGTGGCTACGACGGGATT
B26: CGUCAUG (DNA:RNA)
RNA: B1 RNA with U25C, C26G, C27U, A28C, G29A, A31G
DNA 1: CAATCTGAATTCCGGTCTCCC
DNA 2: TGGTGGCTACGACGGGATT
B27: GGCUAUC (DNA:RNA)
RNA: B1 RNA with U25G, C26G, A28U, G29A, A31C
DNA 1: CAATCTGAATTCCGGTCTCCC
DNA 2: TGGTGGCTACGACGGGATT
B28: UAUGUCG (DNA:RNA)
RNA: B5 RNA with A25U, A27U, C29U, U31G
DNA 1: CAATCTGAATTCCGGTCTCCC
DNA 2: TGGTGGCTACGACGGGATT
B29: GGCUAUG (DNA:RNA)
RNA: B1 RNA with U25G, C26G, A28U, G29A, A31G
DNA 1: CAATCTGAATTCCGGTCTCCC
DNA 2: TGGTGGCTACGACGGGATT
B30: UGUCAUC (DNA:RNA)
RNA: B1 RNA with C26G, C27U, A28C, G29A, A31C
DNA 1: CAATCTGAATTCCGGTCTCCC
DNA 2: TGGTGGCTACGACGGGATT
B31: UGUUAUC (DNA:RNA)
RNA: B1 RNA with C26G, C27U, A28U, G29A, A31C
DNA 1: CAATCTGAATTCCGGTCTCCC
DNA 2: TGGTGGCTACGACGGGATT
B32: UGUCCUG (DNA:RNA)
RNA: B1 RNA with C26G, C27U, A28C, G29C, A31G
DNA 1: CAATCTGAATTCCGGTCTCCC
DNA 2: TGGTGGCTACGACGGGATT
B33: UGUUAUG (DNA:RNA)
RNA: B1 RNA with C26G, C27U, A28U, G29A, A31G
DNA 1: CAATCTGAATTCCGGTCTCCC
DNA 2: TGGTGGCTACGACGGGATT
B34: UGUAUCU (DNA:RNA)
RNA: B5 RNA with A25U, A26G, A27U, G28A, C29U
DNA 1: CAATCTGAATTCCGGTCTCCC
DNA 2: TGGTGGCTACGACGGGATT
B35: CUGUAUC (DNA:RNA)
RNA: B1 RNA with U25C, C26U, C27G, A28U, G29A, A31C
DNA 1: CAATCTGAATTCCGGTCTCCC
DNA 2: TGGTGGCTACGACGGGATT
B36: CGUCCUG (DNA:RNA)
RNA: B5 RNA with A25C, A26G, A27U, G28C, C30U, U31G
DNA 1: CAATCTGAATTCCGGTCTCCC
DNA 2: TGGTGGCTACGACGGGATT
B37: UGUCAUG (DNA:RNA)
RNA: B1 RNA with C26G, C27U, A28C, G29A, A31G
DNA 1: CAATCTGAATTCCGGTCTCCC
DNA 2: TGGTGGCTACGACGGGATT

Changes are numbered by the printed parent chain; changes in the protein carry UniProt numbers. In all, about 16,000 sequences were measured (“ka relative to ugcaugu”: median about 0.096, highest 2% from about 0.35 on). The sample as a whole holds a higher share of the highest values than the screen did.

This assay has as its target T1, RBFOX1 RRM RbFoxmut (Fox-RRM*) (Homo sapiens, UniProt Q9NWB1 109-208, R118D;E147R;N151S;E152T).
T1 sequence: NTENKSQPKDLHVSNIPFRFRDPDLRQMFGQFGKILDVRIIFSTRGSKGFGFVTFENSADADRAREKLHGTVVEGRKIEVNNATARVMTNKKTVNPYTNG
Briefly: EMSA; HiTS-Eq, 1 nM pool, 10 min; buffer printed only for the single-RNA assays: 10 mM Tris pH 7.5, 150 mM NaCl, 3.4 mM EDTA, 0.001% NP-40, 30 C. The conditions noted are these: tags: His6 N-terminal (pET28a); label: 5' 32P. In short, it runs like this: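 A pool of RNA with 7 randomized nucleotides, 5′-radiolabelled and with DNA-annealed flanks, was equilibrated at 1 nM for 10 min in 50 µL with purified RbFox RRM, wild type or mutant, across increasing protein concentrations. Free RNA was separated by 8% native PAGE, excised, reverse-transcribed, barcoded by PCR and sequenced. Relative association constants were obtained from read-count changes of each RNA species versus the control reaction and normalised to the cognate motif.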
(In general: Mobility shift assays separate free from complexed probe on a gel.)
On to B1, for which the binding signal was 0.135 KA relative to UGCAUGU. For the molecule B2, the binding signal is 0.0863 KA relative to UGCAUGU. In the case of B3 it was 0.55 KA relative to UGCAUGU; in that of B4, 0.1 KA relative to UGCAUGU.

On to B5, for which the binding signal was 0.0705 KA relative to UGCAUGU.

As for B6, the binding signal is 0.0664 KA relative to UGCAUGU.

Regarding B7, the binding signal is 0.0873 KA relative to UGCAUGU.

As to B8, the binding signal was 0.4 KA relative to UGCAUGU. For the molecule B9, the binding signal is 0.126 KA relative to UGCAUGU. In the case of B10 it was 0.239 KA relative to UGCAUGU; in that of B11, 0.585 KA relative to UGCAUGU; in that of B12, 0.115 KA relative to UGCAUGU.

For B13, the binding signal was 0.0874 KA relative to UGCAUGU. In the case of B14 it was 0.371 KA relative to UGCAUGU. Regarding B15, the binding signal was 0.269 KA relative to UGCAUGU.

Turning to B16, the binding signal is 0.0859 KA relative to UGCAUGU.

Turning to B17, the binding signal is 0.0936 KA relative to UGCAUGU. The figure for B18 is 0.107 KA relative to UGCAUGU. With B19, the binding signal is 0.136 KA relative to UGCAUGU. Regarding B20, the binding signal was 0.0707 KA relative to UGCAUGU. For the molecule B21, the binding signal is 0.134 KA relative to UGCAUGU. For B22, the binding signal was 0.0712 KA relative to UGCAUGU. With B23, the binding signal was 0.0806 KA relative to UGCAUGU. The figure for B24 is 0.114 KA relative to UGCAUGU; for B25 it is 0.0459 KA relative to UGCAUGU. In the case of B26 it was 0.275 KA relative to UGCAUGU.

With B27, the binding signal was 0.226 KA relative to UGCAUGU.

Regarding B28, the binding signal was 0.133 KA relative to UGCAUGU. In the case of B29 it was 0.405 KA relative to UGCAUGU; in that of B30, 0.183 KA relative to UGCAUGU. In the case of B31 it was 0.351 KA relative to UGCAUGU. In the case of B32, the binding signal was 0.133 KA relative to UGCAUGU. In the case of B33 it was 1.04 KA relative to UGCAUGU; in that of B34, 0.296 KA relative to UGCAUGU. With B35, the binding signal is 0.362 KA relative to UGCAUGU. The figure for B36 is 0.132 KA relative to UGCAUGU; for B37 it is 0.597 KA relative to UGCAUGU.

The values above are taken from publication PMC9911399, “Two distinct binding modes provide the RNA-binding protein RbFox with extraordinary sequence specificity”.
